Broadly, the inhibition is the change of the read-out against control, counted positive when it falls.

Values joined by “and” are separate entries in the source; they are usually repeats but may differ in a detail not shown here. Equal entries are not always repeated. Screen size: about 220,000 compounds; about 8,200 (3.7%) were called active. This is one part of a sample in which actives are shown more often than they occur.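 Rule for the calls: active = compounds that reduced the stress-induced luciferase reporter signal by more than about 70% of percent inhibition (limit read from the data); inactive = the rest.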 Where a structure was tested more than once in an assay, its records may differ in their call.

Among the data in PubChem BioAssay AID2732 (Emory University Molecular Libraries Screening Center, 2010) are inhibition values, retold here.

The nature of this experiment: inhibitors of CHOP promoter induction, primary screen, cell-based, unfolded protein response, luciferase reporter (AID 2732).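 Note: 0% = tunicamycin plus vehicle and 100% = wells without tunicamycin.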 The note with it: CHO-K1 CHOP-promoter luciferase, tunicamycin-induced, 15-18 h; at 10 µM; stronger effect = higher value. (In general: In a reporter assay the amount or activity of a reporter protein is the signal.)
On to `COCCN(CCOC)S(=O)(=O)c1ccc(/C(O)=C(\C#N)c2nc3ccccc3[nH]2)cc1`, for which the inhibition was 1.37% (inactive).
For `O=C(Nc1ccccc1)O/N=C1/CCCc2occc21`, the inhibition was -8.45% (inactive).
As for `COC(=O)c1cc(C(=O)CSc2nc(C)cc(C)n2)ccc1O`, the figure is 5.39% (inactive).
As for `C=CC[n+]1c(-c2ccc(C)cc2)csc1NNC(=O)Nc1ccccc1`, the figure is 75.9% (active); as for `Cc1nc(C(=O)NCc2ccccc2)sc1C1(C)CC(c2cccnc2)=NO1` (stereo not drawn), 22.9% (inactive); as for `CCN(CC(=O)Nc1ccc(S(=O)(=O)N2CCCC2)cc1)CC(=O)Nc1cccc(OC)c1`, 2.69% (inactive).
As for `CC(C)c1ccc2c(c1)c(SC(C)(C)C)c(CC(C)(C)C(=O)O)n2Cc1ccc(Cl)cc1`, the figure is -15.8% (inactive) and 96.6% (active); as for `O=C(NNC(=S)NC1CC2CCC1C2)c1ccc(Cl)cc1` (stereo not drawn), -10.6% (inactive); as for `COC(=O)c1ccc(Oc2nc(Nc3ccc(F)cc3)nc(N3CCCC3)n2)cc1`, 73.6% (active).
Regarding `CCCc1ccc(-c2csc(NC(=O)Cc3cccs3)n2)cc1`, the inhibition is 12.1% (inactive).
Regarding `O=C(CCCN1C(=O)/C(=C/c2ccccc2)SC1=S)Nc1ccc(O)cc1`, the inhibition was 58.8% (inactive).
On to `CCN(CC)CCn1c(N)c(S(=O)(=O)c2ccccc2)c2nc3ccccc3nc21`, for which the inhibition was -7.46% (inactive).
On to `CC(C)c1ccc(NC(=S)NC2CC3C=CC2C3)cc1` (stereo not drawn), for which the inhibition was 51.2% (inactive).
As for `Cc1nnc(NC(=O)CCCOc2ccccc2)s1`, the figure is 26.2% (inactive); as for `O=C(CCS(=O)(=O)c1ccccc1Cl)Nc1ccc(S(=O)(=O)Nc2ncccn2)cc1`, 3.66% (inactive); as for `COc1ccc(CCN2C(=O)c3[nH]nc(-c4ccccc4O)c3C2c2ccc(C)cc2)cc1OC` (stereo not drawn), 75.2% (active).
Take `COc1ccc(CC(=O)Nc2ccc(-c3nnc(-c4ccc(C)cc4)o3)cc2)cc1`: the inhibition is 83.6% (active).
On to `CSC1=NC2(C)CCCCC2C12C=CC(=O)C=C2` (stereo not drawn), for which the inhibition was -8.01% (inactive).
As for `CCOc1ccc2nc(/N=C/c3nc(-c4ccccc4)oc3O)sc2c1`, the figure is 73.9% (active); as for `Nc1c(C(=O)c2cccs2)sc2nsc(SCCN3CCCCC3)c12`, -55.6% (inactive); as for `NC(N)=N/N=C/c1ccc(Cl)c([N+](=O)[O-])c1`, -23.8% (inactive).
Turning to `COc1ccc(-c2cn3ccc(C)cc3n2)cc1`, the inhibition was 59.3% (inactive).
As for `CC(=O)NCc1ccc(S(=O)(=O)NC2CCN(Cc3ccccc3)CC2)cc1`, the figure is -10.7% (inactive); as for `Cc1sc2nc(CSCC(=O)Nc3c(Cl)cccc3Cl)[nH]c(=O)c2c1C`, 0.31% (inactive).
`CCOC(=O)c1c(C)nn(-c2ncccc2NC(=O)CCC(=O)O)c1C`: the inhibition is 15.2% (inactive).
The value for `COc1cc(/C=C2/C(=O)ON=C2C)ccc1OCc1cccc(F)c1` was 104% (active); that for `COCCN(C(=S)Nc1cccc(Cl)c1C)C(C)c1ccco1` (stereo not drawn) was 42.5% (inactive); that for `O=C(O)c1cccc(NC(=O)c2cc(-c3cccc(Cl)c3)nc3ccccc23)c1` was -25% (inactive).
The value for `Clc1ccc2nc(-c3ccccc3)nc(C(Cl)Cl)c2c1` was 75.6% (active); that for `CCCn1c(C(O)c2ccc(OCC)cc2)nc2ccccc21` (stereo not drawn) was 19% (inactive).
For the molecule `CCCCCC(=O)NC(=S)NNC(=O)c1ccc([N+](=O)[O-])cc1`, the inhibition is 26.4% (inactive).
Consider `COc1ccc(CCNCC(O)Cn2ccc3ccccc32)cc1OC` (stereo not drawn), for which the inhibition was 7.33% (inactive).
The value for `CN(C(=O)CCn1c(=S)oc2ccccc21)C1CCCCC1` was 4.79% (inactive); that for `Cc1cc(NC(=O)Nc2ccc(Cl)cc2)n(-c2ccccc2)n1` was 10.7% (inactive); that for `CC1=NN(C(=O)Cc2ccc(C)cc2)C(O)(c2cccnc2)C1` (stereo not drawn) was 73.8% (active).
As for `CCN(CCNC(=O)C1=C(C)C(=O)OC12CCC(C)CC2)c1ccccc1` (stereo not drawn), the figure is 23.7% (inactive); as for `CC1Cc2ccccc2N1S(=O)(=O)c1ccc(Cl)nc1` (stereo not drawn), 9.84% (inactive); as for `Cc1cc(C(=O)CSc2nc(N)cc(=O)[nH]2)c(C)n1Cc1ccco1`, 3.96% (inactive).
With `O=C(Nc1nc2c(F)cc(F)cc2s1)C1COc2ccccc2O1` (stereo not drawn), the inhibition is 17.5% (inactive).
As for `Clc1ccccc1CSc1nnc(-c2ccco2)c(-c2ccco2)n1`, the figure is 71.2% (active).
As for `C/C(=N/NC(=O)c1ccn(C)n1)c1ccncc1`, the figure is 12.5% (inactive).
For the molecule `CN(C)CCOc1ccc(Cl)cc1C(C)(C)C`, the inhibition is -2.87% (inactive).
In the case of `CCOc1ccc(C2NC(=S)NC3=C2CCc2ccccc23)cc1` (stereo not drawn), the inhibition is -10.8% (inactive).
As to `CC(C)(C)C(=O)NC(NC(=S)Nc1ccc(S(N)(=O)=O)cc1)C(Cl)(Cl)Cl` (stereo not drawn), the inhibition is -6.4% (inactive).
With `Cc1c(CCC(=O)O)c(=O)oc2cc3occ(-c4ccccc4)c3cc12`, the inhibition is 37.1% (inactive).
As for `CCN1CCN(c2nc(Nc3cc(OC)ccc3OC)nc(Nc3cc(OC)ccc3OC)n2)CC1`, the figure is -5.76% (inactive).
With `O=C(c1ccc(F)cc1)n1c(=S)nc2ccccn21`, the inhibition was 20.7% (inactive).
On to `O=C(NCc1ccccc1Cl)NC(=O)c1csc([N+](=O)[O-])c1`, for which the inhibition was -5.11% (inactive).
The value for `COC(=O)C(NC(=O)c1ccc(OC)cc1)(Nc1ncc(S(=O)(=O)c2ccc([N+](=O)[O-])cc2)s1)C(F)(F)F` (stereo not drawn) was -14.3% (inactive).
Regarding `COc1ccccc1Oc1ccc(S(=O)(=O)Nc2cccnc2)cc1`, the inhibition is 44.6% (inactive).
As for `Cc1ccc(NC(=S)NC(NC(=O)Cc2cccc3ccccc23)C(Cl)(Cl)Cl)cc1` (stereo not drawn), the figure is 110% (active); as for `O=C1CCC(=O)N1c1ccc(NCCc2ccccc2F)c([N+](=O)[O-])c1`, 20% (inactive).
With `O=C(NC1CCN(Cc2ccccc2)CC1)c1ccccc1F`, the inhibition is 22.9% (inactive).
Regarding `CC(CO)(CO)NC(=O)c1ccc(=O)[nH]n1`, the inhibition is 0.5% (inactive).
On to `O=C(Nc1ccc(-c2csc(Nc3cccc(C(F)(F)F)c3)n2)cc1)c1cccc(C(F)(F)F)c1`, for which the inhibition was 21.4% (inactive).
With `COc1cccc(NS(=O)(=O)c2ccc3[nH]cc(C(=O)NCCCOC(C)C)c(=O)c3c2)c1`, the inhibition was -0.02% (inactive).
For `O=C(CSc1ccccc1)Nc1nnc(/C=C/c2ccccc2)s1`, the inhibition is 88.6% (active).
As for `Cc1ccc(N2C(=O)CN=C2Nc2nc(C)cc(C)n2)cc1`, the figure is 17% (inactive).
